The values below come from PubChem BioAssay (NCI).

Common to all, as to experiment: NCI-60 one-dose screen, 48 h (100 = growth as untreated, 0 = no growth, -100 = all killed)
What all share (details): 10 µM unless noted

Assay [1] relates to SK-MEL-2 melanoma.
In assay [2] the test system is EKVX NSCLC.
In assay [3] the test system is SN12C renal.
The test system of assay [4] is UO-31 renal.
The subject of assay [5] is TK-10 renal.
In assay [6] the test system is ACHN renal.
The subject of assay [7] is CAKI-1 renal.
In assay [8] the test system is A498 renal.
Assay [9] deals with CCRF-CEM leukemia.
Assay [10] deals with MOLT-4 leukemia.

About 83,000 compounds went through this panel and 20% of them were active in at least one assay; those are over-represented in the sample as a whole.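 Treatment: one concentration, 48 hours, 96-well format. Scoring: percent growth, with anything below 10 considered active.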 Unmarked numbers belong to inactive results. Calls of active or inactive are those of the source.

As to `CCOC(=O)C#Cc1c(C(=O)OCC)nnn1Cc1ccc(C(F)(F)F)cc1`, the growth in [1] is 97.1%; in assay [2] it was 93.6%; in [3], 57.7%; in assay [4] it was 1.49% (active); in assay [5], 8.7% (active); in assay [6] it was -25.4% (active). In addition, the growth was 0.164% (active) in assay [7], 104% in [8], 8.84% (active) in assay [9] and 25.1% in assay [10].

As for `Clc1c(Cl)[n+](Cc2ccc3ccccc3c2)cn1Cc1ccc2ccccc2c1`, the growth in assay [1] was -55% (active); in [2], 38.7%; in assay [3], 28.1%; in assay [4], 70.7%; in assay [5], -63% (active); in [6], 84.7%. The growth in assay [7] was 89.7%; in assay [8] it was 54.7%; in [9] it was 6.14% (active); in assay [10], -0.428% (active).

On to `CC1(C)CC2=C3C=C[C@@H]4[C@@]5(C)CCC(=O)C(C)(C)[C@@H]5CC[C@@]4(C)[C@]3(C)CC[C@@]2(C(=O)O)C[C@H]1O`, for which the growth in [1] is 9.89% (active); in assay [2] it was 34.9%; in assay [3], 21.8%; in assay [4], 17.1%; in [5], 16.9%; in assay [6] it was 8.49% (active). Moreover, the growth is 22.9% in assay [7], 34.9% in [8], 13.3% in [9] and 19.5% in [10].

As for `CC1=C2[C@@H](CC1)[C@]1(C)O[C@@](c3ccccc3)(C[C@H]1OC(=O)CO)[C@H]2OC(=O)/C=C/c1ccccc1`, the growth in assay [1] was 91.9%; in assay [2], 83.4%; in assay [3], 41.4%; in assay [4] it was -8.71% (active); in [5], 111%; in assay [6], 2.46% (active). Also, the growth in [7] was 72.2%; in assay [8], -78.1% (active); in assay [9], 77.5%; in assay [10], 70.8%.

Regarding `C[C@]1(O)CC(=O)[C@]2(O)C3=C(C=C[C@]2(O)C1)C(=O)c1c(O)cccc1C3=O`, the growth in [1] is 89.7%; in assay [2] it was 73.8%; in [3], 3.18% (active); in assay [4], -96.6% (active); in assay [5] it was -82.8% (active); in assay [6], -100% (active). The growth in assay [7] was -59.8% (active); in [8], 117%; in [9] it was 0.446% (active); in assay [10], -12.8% (active).

Turning to `Ic1ccccc1I`, the growth in assay [1] was 85.4%; in [2], 98.9%; in assay [3], 105%; in assay [4], 78.6%; in assay [5], 105%; in [6], 104%. The growth was 105% in assay [7], 106% in [8], 42.6% in assay [9] and 101% in assay [10].

`c1ccc2c(c1)CCCc1nnc3nc4ccccc4n3c1-2`: the growth is 70.5% in [1]; 37.7% in [2]; 48% in assay [3]; 29.9% in assay [4]; 41.6% in assay [5]; 35.1% in [6]. For the same molecule, the growth in assay [7] was 22%; in [8], 54.8%; in assay [9], 31.5%; in assay [10] it was 31.6%.

As for `CCOC(=O)c1nn(CC(O)c2ccccc2)c(NC(=O)Nc2cccc(F)c2)c1C` (stereo not given), the growth was 95% in assay [1]; 101% in assay [2]; 87.5% in assay [3]; 90.1% in [4]; 105% in [5]; 107% in [6]. Besides, the growth in [7] is 101%; in assay [8], 76.7%; in [9], 96.7%; in [10] it was 99.2%.

For `Cc1nc2ccccc2c(/C=C/c2ccccc2)c1C(=O)/C=C/c1ccccc1`, the growth is 27% in assay [1]; 45.9% in [2]; 23.4% in assay [3]; 35.8% in assay [4]; 31% in assay [5]; 17.4% in [6]. Besides, the growth in [7] was 34.7%; in assay [8] it was 74%; in assay [9] it was 6.85% (active); in assay [10] it was 10.8%.

As for `O=C(O)c1cn(C2CC2)c2cc(N3CCN(C(=O)Nc4nc(-c5ccc(Br)cc5)cs4)CC3)c(F)cc2c1=O`, the growth was -17% (active) in assay [1]; 24.5% in assay [2]; 6.36% (active) in assay [3]; 14% in assay [4]; 34.9% in assay [5]; 17% in assay [6]. Further, the growth was 42.4% in assay [7], -7.91% (active) in assay [8], 6.67% (active) in assay [9] and 8.35% (active) in [10].

Consider `O=C1Nc2ccccc2/C1=C/c1cccn1C(=O)c1ccc(Cl)s1`, for which the growth is 86.7% in assay [1]; 22.6% in [2]; 86.2% in assay [3]; 65.1% in assay [4]; 50.6% in assay [5]; 47.7% in [6]. For the same molecule, the growth is 64% in [7], 67.4% in [8], 26.6% in assay [9] and 30.3% in [10].

Consider `CN(C)c1ccc(-c2ccc3c(c2)c(-c2ccccc2)nc(=O)n3C)cn1`, for which the growth is 26.8% in assay [1]; 69.6% in [2]; 42.6% in assay [3]; 42.3% in assay [4]; 56.4% in assay [5]; 49.9% in assay [6]. Also, the growth in assay [7] was 34.7%; in assay [8], 25.8%; in assay [9], 13%; in assay [10] it was 29.9%.

For `CCOc1c(OC)cc2c(c1O)C(=O)N[C@@H]1[C@@H](O)[C@@H](O)[C@H](O)C[C@@H]21`, the growth was 106% in assay [1]; 98% in assay [2]; 104% in assay [3]; 92.9% in [4]; 93.9% in assay [5]; 103% in [6]. Also, the growth in assay [7] is 91.3%; in assay [8], 99.5%; in [9], 103%; in assay [10], 92.4%.

As for `Cc1ccc(S(=O)(=O)OCCCOS(=O)(=O)c2ccc(C)cc2)cc1`, the growth is 101% in [1]; 99.7% in [2]; 98.1% in assay [3]; 71.3% in [4]; 109% in assay [5]; 96% in [6]. The growth in [7] is 68.3%; in [8], 106%; in [9], 79.1%; in assay [10], 62.5%.

Turning to `COc1ccc(/C=C/c2c(C(=O)/C=C/c3ccccc3)c(C)nc3ccccc23)cc1`, the growth is 14.2% in [1]; 41% in assay [2]; 23.6% in [3]; -7.16% (active) in assay [4]; 25.1% in assay [5]; 7.53% (active) in assay [6]. Besides, the growth in assay [7] was 20.9%; in [8], 46.6%; in [9], 7.45% (active); in assay [10], 6.35% (active).

`CC(=O)OC[C@]12CC[C@@H]([C@@H](C)c3nnc(-c4ccncc4)o3)[C@@H]1[C@H]1CC[C@@H]3[C@@]4(C)CC[C@H](OC(C)=O)C(C)(C)[C@@H]4CC[C@@]3(C)[C@]1(C)CC2`: the growth is 82.3% in assay [1]; 69.3% in assay [2]; 87.1% in assay [3]; 69% in assay [4]; 94.7% in [5]; 80.8% in assay [6]. The growth is 64.4% in [7], 97.4% in assay [8], 68.4% in assay [9] and 57.2% in assay [10].

For the molecule `CC1(C)N=C(N)N=C(N)N1c1cccc(CCc2ccccc2)c1`, the growth in [1] was 50.3%; in assay [2], 67.2%; in [3], 32.4%; in assay [4] it was 98.5%; in assay [5], 38.7%; in assay [6], 105%. Besides, the growth in assay [7] is 107%; in assay [8], 82.7%; in [9], 30.5%; in [10] it was 30.5%.

Consider `CCO/C=N/C1=C(C#N)C(c2ccc(F)cc2)c2sc3c(F)cccc3c2O1` (stereo not given), for which the growth in assay [1] is 2.27% (active); in [2] it was 66.5%; in assay [3] it was 49.7%; in [4], 54.2%; in assay [5] it was 64.4%; in [6], 54%. The growth in assay [7] is 25.2%; in assay [8], 40.8%; in [9] it was 22.9%; in [10], 51.5%.

Consider `[2H]C([2H])([2H])Oc1ccc(F)cc1/C=C/C(=O)/C=C(/C=C/c1cc(F)ccc1OC([2H])([2H])[2H])OB(F)F`, for which the growth in [1] is 94.2%; in [2], 99.7%; in assay [3], 67.4%; in assay [4] it was 53.9%; in assay [5], 96.9%; in [6] it was 54.5%. Further, the growth was 74.1% in [7], 111% in [8], 1.24% (active) in assay [9] and 4.82% (active) in assay [10].

For the molecule `CCOC(=O)c1c(C)nc2c(c1N)/C(=C/c1ccc(OC)cc1)C(=O)N2Cc1ccccc1`, the growth in assay [1] was 64.6%; in assay [2], 75.6%; in assay [3] it was 57.4%; in assay [4], 56.6%; in [5] it was 97.2%; in assay [6] it was 71.1%. For the same molecule, the growth in assay [7] is 78.6%; in [8] it was 74.4%; in assay [9], 48.9%; in assay [10] it was 15.9%.

As for `COc1ccc(-c2n[nH]c(=O)c3nc(NC(=S)Nc4ccc(Oc5ccccc5)cc4)sc23)cc1`, the growth in [1] was 98.6%; in assay [2] it was 106%; in assay [3], 100%; in [4] it was 77.1%; in assay [5], 92.8%; in assay [6] it was 105%. Also, the growth in assay [7] is 87.3%; in assay [8], 80.4%; in [9], 81.2%; in assay [10], 96.9%.

As to `CC/C(Cc1ccccc1)=C(\c1ccc(OCCCN(C)C)cc1)c1ccc(OC(=O)NCc2ccccc2)cc1`, the growth in assay [1] is 97.5%; in assay [2], 78%; in assay [3], 77.2%; in assay [4] it was 61.5%; in assay [5] it was 92.2%; in assay [6] it was 97.4%. For the same molecule, the growth is 93.6% in [7], 85.2% in assay [8], 58.3% in assay [9] and 45.4% in assay [10].

In the case of `Oc1c(CN2CCOCC2)cc(COCc2ccccc2)c2cccnc12`, the growth is 36.9% in assay [1]; 92.5% in assay [2]; 39.9% in assay [3]; 6.45% (active) in [4]; 31.1% in assay [5]; 12.6% in assay [6]. Besides, the growth in assay [7] is 13.5%; in assay [8], 49.7%; in assay [9], 11.7%; in assay [10] it was 15.3%.

As to `CC(=O)c1ccc(Nc2nccc(-c3ccc4ccccc4c3)n2)cc1`, the growth is 91.7% in assay [1]; 96.5% in [2]; 101% in assay [3]; 86.1% in assay [4]; 87.2% in assay [5]; 98.8% in assay [6]. Also, the growth in assay [7] was 104%; in [8] it was 1.1% (active); in assay [9], 88.3%; in assay [10], 74.4%.

As for `N#C/C(=C\c1cn(Cc2ccccc2)c2ccccc12)C(=O)Nc1ncc(Cc2ccccc2Cl)s1`, the growth in assay [1] was 35.9%; in assay [2], 28.7%; in [3], 18.1%; in assay [4], -34.3% (active); in assay [5] it was 6.29% (active); in assay [6], -58.4% (active). Besides, the growth in assay [7] was -11.4% (active); in assay [8] it was -13.3% (active); in assay [9], 37%; in assay [10], 61%.

Take `C#CCn1cnc2cnc(Nc3cccc(NC(=O)C=C)c3)nc21`: the growth in [1] is 61.1% [6.25 µM]; in [2] it was 89.2% [6.25 µM]; in assay [3], 90.5% [6.25 µM]; in [4], 37.5% [6.25 µM]; in [5], 79.9% [6.25 µM]; in assay [6], 75.3% [6.25 µM]. Further, the growth in [7] is 83.4% [6.25 µM]; in [8], 72% [6.25 µM]; in assay [9] it was 1.84% [6.25 µM] (active); in assay [10], 8.28% [6.25 µM] (active).

Turning to `C=CCN1C(=O)c2cccc3c(N4CCOCC4)ccc(c23)C1=O`, the growth in assay [1] was -28.1% (active); in [2], -7.17% (active); in [3], 17%; in assay [4] it was -3.07% (active); in [5], -12.9% (active); in assay [6], 18.6%. In addition, the growth in assay [7] was -39.5% (active); in assay [8] it was -57% (active); in assay [9] it was -7.18% (active); in assay [10], -21.2% (active).
